An excerpt weighted towards active compounds, which were near 19% of everything screened.
DT40 TDP1 CPT – DT40-hTDP1 cell growth loss with CPT; chicken DT40 Tdp1-/-;hTDP1 cells + 20 nM CPT, ATP luminescence, 48 h; Potency, µM (top dose mostly 46.2 µM), for inactives: at the highest dose activity change, negative = growth inhibition, usual class: inhibitors; 12% of 420,000 active; AID 686979; also: potency is read from the fitted curve at half-maximal effect; % is scaled to controls: 0 for no effect and ±100 for the full control effect; nearly all actives have a fitted effect of over 55% in size
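Cell growth measured by CellTiter-Glo luminescence after a minimum 48 h, 37 C compound exposure with 20 nM CPT in Tdp1-knockout DT40 cells stably expressing hTDP1, seeded 400/well; qHTS titration format.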
HepG2 viability – counter-screen for TGF-b inhibitors: cytotoxicity in HepG2 cells; HepG2 CAGA-GFP viability, ATP luminescence, 18 h; Potency, µM (highest dose often 46.1 µM), without a hit: top-dose activity change, negative = cytotoxicity, hits mostly cytotoxic; 0.76% of 410,000 active; AID 588856; also: potency is read from the fitted curve at half-maximal effect
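CellTiter-Glo luminescence gave cytotoxicity after 18 hours at 37 degrees C. The cells were HepG2 CAGA-GFP in 1% FBS DMEM, stimulated with 500 pg/mL TGF-beta after compound addition. %Activity was normalised to no-cell wells (complete cell-killing) and DMSO (no toxicity), and curves were fitted and classified.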
TDP1 block – blocks human tyrosyl-DNA phosphodiesterase 1; AID 485290; 0.28% of 350,000 active; recombinant TDP1, AlphaScreen DNA substrate cleavage; Potency, µM (highest dose often 130 µM), without a hit: top-dose activity change, negative = inhibition, most hits filed as inhibitors; Q9NUW8; also: potency is read from the fitted curve at half-maximal effect; % is scaled to controls: 0 for no effect and ±100 for the full control effect; nearly all actives have a fitted effect of over 40% in size
Target sequence (Q9NUW8 whole entry, looked up): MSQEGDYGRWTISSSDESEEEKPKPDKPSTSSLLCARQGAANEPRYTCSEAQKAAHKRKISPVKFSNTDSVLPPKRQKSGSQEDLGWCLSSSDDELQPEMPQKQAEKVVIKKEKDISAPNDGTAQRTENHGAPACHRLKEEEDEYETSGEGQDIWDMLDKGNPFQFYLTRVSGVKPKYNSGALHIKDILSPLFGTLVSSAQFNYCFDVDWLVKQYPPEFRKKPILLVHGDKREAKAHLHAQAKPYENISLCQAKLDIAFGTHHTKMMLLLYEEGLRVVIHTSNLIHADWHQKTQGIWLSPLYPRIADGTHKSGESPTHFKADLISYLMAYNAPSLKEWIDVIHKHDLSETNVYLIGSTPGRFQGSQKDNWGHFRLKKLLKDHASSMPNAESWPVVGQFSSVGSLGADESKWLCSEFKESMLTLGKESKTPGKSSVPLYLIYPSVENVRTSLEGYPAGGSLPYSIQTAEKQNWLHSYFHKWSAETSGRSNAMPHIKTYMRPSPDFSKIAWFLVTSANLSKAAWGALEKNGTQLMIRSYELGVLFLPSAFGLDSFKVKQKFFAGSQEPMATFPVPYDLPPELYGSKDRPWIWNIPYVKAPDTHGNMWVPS
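Recombinant human Tdp1 (E. coli-expressed, 1 nM final) preincubated with compounds 15 min at room temperature, then 5'-biotin/3'-phosphotyrosine-FITC DNA substrate (15 nM final) added for 5 min. AlphaScreen beads (10 ug/ml final) added 10 min; cleavage lowers signal.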
DT40 TDP1 no CPT – qHTS for Inhibitors of human tyrosyl-DNA phosphodiesterase 1 (TDP1): qHTS in cells in absence of CPT | DT40 Tdp1-/- hTDP1 cells, no CPT, ATP luminescence, 48 h | Potency, µM (series often up to 46.2 µM), without a hit: top-dose activity change, negative = growth inhibition, hits mostly inhibitors | 15% of 420,000 active | AID 686978, 2013; also: potency is read from the fitted curve at half-maximal effect; % is scaled to controls: 0 for no effect and ±100 for the full control effect; nearly all actives have a fitted effect of over 55% in size
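Growth of hTDP1-complemented DT40 Tdp1-knockout cells is measured by ATP luminescence after at least 48 hr compound exposure at 37 °C, with DMSO substituting for the 20 nM CPT used in the parallel screen.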
TGFb inhibitor – blocks TGF-b signaling | HepG2 CAGA-GFP TGF-b/SMAD3 reporter, GFP fluorescence, 18 h; TGF-beta stimulated, 500 pg/mL final | Potency, µM (titrated, usually from 46.1 µM), for the others: top-dose activity, negative = inhibition, most hits filed as inhibitors | 1.2% of 410,000 active; also: potency is read from the fitted curve at half-maximal effect; % is scaled to controls: 0 for no effect and ±100 for the full control effect; nearly all actives have a fitted effect of over 65% in size
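Inhibition of TGF-beta-driven CAGA-GFP reporter expression in HEPG2 cells is measured by cellular GFP fluorescence after 18 h stimulation with 500 pg/mL recombinant TGF-beta in 1% FBS medium at 37 degrees C.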
IL-1B inflam inh – inhibitors of inflammasome signaling (IL-1 beta secretion); activity change, % at 57.5 µM; THP-1 LPS/ATP IL-1B secretion, AlphaLISA, 16 h; active compounds read low; 4.7% of 360,000 active; in the data active = activity change below about -50%; inconclusive = mostly about -30% to -49%; also: % is scaled to controls: 0 for no effect and ±100 for the full control effect
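THP-1 cells pretreated 1 hr with compounds (up to 57.5 uM final), then stimulated with LPS (250 ng/mL final) plus ATP (1.25 mM final); secreted IL-1B measured by AlphaLISA after 16 hr, decreased signal indicating inhibition.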
An asterisk follows results filed as active; [ ] = remark or other dose. Unless noted, calls follow the shape of the dose curve; as a rule, active = well fitted curve in the direction sought with a large enough effect; inconclusive = small, poorly fitted or top-dose-only effect, or another doubt; inactive = no such curve, though single readings can be large; an effect the other way counts as inactive or inconclusive.

For CCC(Oc1ccccc1)C(=O)Nc1cc(-c2ccccc2OC)nn1-c1ccccc1 (configuration not stated) the results were DT40 TDP1 CPT inconclusive, HepG2 viability -25%, TDP1 block 3%, DT40 TDP1 no CPT 23µM* and TGFb inhibitor inconclusive.
`COC(=O)[C@]12CCCCC=C1N(Cc1ccccc1)C(=O)[C@H](CC(=O)N1CCCCC1)C2` gave DT40 TDP1 CPT inconclusive, DT40 TDP1 no CPT inconclusive and IL-1B inflam inh -2.
`CCOC(=O)C1(CCOc2ccccc2)CCN(Cc2ccc(C(=O)OC)cc2)CC1` gave DT40 TDP1 CPT inconclusive, HepG2 viability -17%, DT40 TDP1 no CPT inconclusive, TGFb inhibitor -27% and IL-1B inflam inh 0.
For COc1cccc(CN2CCC2(C)C(=O)Nc2cccc(Oc3ccccc3)c2)c1OC (configuration not stated) the results were DT40 TDP1 CPT 23µM*, HepG2 viability -3%, DT40 TDP1 no CPT 21µM*, TGFb inhibitor inconclusive and IL-1B inflam inh -21.
Screening O=C1NC[C@H](Cc2ccccc2)N(C[C@H]2CCCN2C[C@H](Cc2ccccc2)N2C[C@H](Cc3ccccc3)N(CC3CCCCCC3)C(=O)C2=O)C1=O returned DT40 TDP1 CPT inconclusive, HepG2 viability -70%, DT40 TDP1 no CPT 16µM*, TGFb inhibitor inconclusive and IL-1B inflam inh -69*.
CCOC(=O)c1c(NC(=S)Nc2ccc(OCC)cc2)sc2c1CCN(C)C2 was read as DT40 TDP1 CPT -28%, HepG2 viability -35%, TDP1 block 8%, DT40 TDP1 no CPT -18%, TGFb inhibitor -1% and IL-1B inflam inh -6.
Cc1ccc(S(=O)(=O)N2CCN(C(=O)c3sccc3-c3ccccc3)CC2)cc1 was read as DT40 TDP1 CPT inconclusive, HepG2 viability -8%, TDP1 block 4%, DT40 TDP1 no CPT 18µM*, TGFb inhibitor 3% and IL-1B inflam inh 0.
`CN1/C(=C\C(=O)C[n+]2cccc(Br)c2)C(C)(C)c2ccccc21` gave DT40 TDP1 CPT 4.6µM*, HepG2 viability -26%, TDP1 block 3%, DT40 TDP1 no CPT 5.8µM*, TGFb inhibitor -19% and IL-1B inflam inh -2.
Screening O=C(Nc1ccc(F)cc1Cl)C1Cc2ccccc2N1C(=O)c1ccccc1 (configuration not stated) returned DT40 TDP1 CPT -5%, HepG2 viability -27%, TDP1 block -11%, DT40 TDP1 no CPT -22% and TGFb inhibitor -9%.
For CC(C)CCOP(=O)(c1ccccc1)c1ccccc1 the results were DT40 TDP1 CPT inconclusive, HepG2 viability 9%, TDP1 block 5%, DT40 TDP1 no CPT inconclusive, TGFb inhibitor -24% and IL-1B inflam inh -23.
Screening COCOCCn1cc(CN2CCS(=O)(=O)N(Cc3ccc(-c4ccc(Cl)cc4)cc3)C(C(C)C)C2=O)nn1 (configuration not stated) returned DT40 TDP1 CPT 18µM*, HepG2 viability -20%, DT40 TDP1 no CPT 21µM*, TGFb inhibitor -4% and IL-1B inflam inh 46.
Screening Cc1cc([N+](=O)[O-])nn1CCCC(=O)Nc1cc(Oc2ccccc2)cc([N+](=O)[O-])c1 returned DT40 TDP1 CPT 16µM*, HepG2 viability 10%, TDP1 block 3%, DT40 TDP1 no CPT 21µM*, TGFb inhibitor -14% and IL-1B inflam inh 0.
`O=C(CCNS(=O)(=O)c1ccc2c(c1)CCN2C(=O)C1CC1)N1CCN(c2cccc(C(F)(F)F)c2)CC1` gave DT40 TDP1 CPT 2.1µM*, HepG2 viability -28%, TDP1 block 10%, DT40 TDP1 no CPT 1.6µM* and TGFb inhibitor inconclusive.
`O=C1C(CCC(O)c2ccc(F)cc2)C(c2ccc(O)cc2)N1c1ccc(F)cc1` (configuration not stated) gave TDP1 block 9%[56.1 µM].

Compound activity: PubChem BioAssay, National Center for Advancing Translational Sciences (NCATS)
